From PubChem BioAssay
tim23-1 inh – tim23-1 yeast growth inhibition | S. cerevisiae tim23-1 growth, BacTiter-Glo luminescence, 24 h | inhibition, % at 20 µM | 1.3% of 330,000 active | AID 463212;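 active = growth inhibition of the mutant yeast at or above 50%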;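 note: temperature-sensitive mutant grown at 25 °C; plate controls were DMSO-treated mutant yeast for no effect and medium wells lacking yeast for full effect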
NALP1 inh – blocks the NALP1 inflammasome reconstituted in yeast; S. cerevisiae NALP1/ASC/caspase-1 growth, X-gal OD620, 72 h; inhibition, % at 10 µM; 0.61% of 280,000 active; AID 2071; in the data active = inhibition mostly above about 24%, no sharp cut-off; inactive = mostly below about 32%
TIM10 inh – TIM10 yeast growth inhibition; S. cerevisiae TIM10 strain growth, BacTiter-Glo luminescence, 24 h; inhibition, % at 10 µM; 1.4% of 330,000 active;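 active = inhibition of 40% or more at the single tested concentration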;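 note: wild-type TIM10 isogenic control strain grown at permissive 25 °C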
V-ATPase pH – regulators of yeast V-ATPase proton transport; 0.37% of 350,000 active; S. cerevisiae, pHLuorin cytosolic pH fluorescence; response, % at 10 µM; in the data active = response mostly above about 7.3%, no sharp cut-off; inactive = mostly below about 5.4%; note: actives read high
tim10-1 inh – growth inhibitors of tim10-1 mutant yeast; S. cerevisiae tim10-1 ts strain growth, BacTiter-Glo, 24 h; inhibition, % at 20 µM; 2.2% of 330,000 active; AID 463190;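 active = inhibition of at least 40%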;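 note: mutant grown at 25 °C; 0% = DMSO wells with yeast and 100% = wells holding no yeast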
NLRP3 yeast inh – NALP3 inhibition in yeast | Yeast reconstituted NLRP3/ASC/caspase-1, beta-gal luminescence, 24 h | inhibition, % at 10 µM | 0.39% of 330,000 active | AID 2825;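 active = inhibition of 50% or more; inactive = inhibition below 50%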;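 note: plate controls were induced DMSO wells for no effect and uninduced yeast grown without galactose for full effect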
tim10-1 confirm – tim10-1 yeast growth inhibition, confirmed | shares compounds with tim10-1 inh | S. cerevisiae tim10-1 ts strain growth, BacTiter-Glo, 24 h | inhibition, % at 20 µM | 56% of 7,400 active | AID 463213;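 active = inhibition of yeast growth at or above a set limit in either of two repeat tests at 20 µM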;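 note: tim10-1 mutant grown at permissive 25 °C to find synthetic lethal compounds; 0% = DMSO yeast wells and 100% = medium wells without yeast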
TIM10 conf – TIM10 yeast growth inhibition, confirmed; shares compounds with TIM10 inh; S. cerevisiae tim10 strain growth, BacTiter-Glo luminescence, 24 h; inhibition, % at 10 µM; 63% of 4,600 active; AID 463215;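 active = inhibition of yeast growth at or above a set limit in either of two replicates at 10 µM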;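 note: this counterscreen used the strain with wild-type TIM10; 0% = yeast with DMSO and 100% = medium wells lacking yeast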
tim23-1 confirm – confirmation of tim23-1 mutant yeast growth inhibitors | AID 463218 | inhibition, % at 20 µM | shares compounds with tim23-1 inh | 83% of 4,400 active | S. cerevisiae tim23-1 growth, BacTiter-Glo luminescence, 24 h;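 active = inhibition above about 39% in either of two replicate wells at 20 µM, limit read from the data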;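 note: temperature-sensitive tim23-1 mutant grown at 25 °C; 0% = DMSO wells with yeast and 100% = medium wells without yeast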
* marks the source's active call; other numbers are inactive results; · = no result shown. An excerpt weighted towards active compounds, which were near 4.2% of everything screened.

SMILES	tim23-1 inh	NALP1 inh	TIM10 inh	V-ATPase pH	tim10-1 inh	NLRP3 yeast inh	tim10-1 confirm	TIM10 conf	tim23-1 confirm
CCOC(=O)C1=C(CSc2nc(CC)c(C)cc2C#N)OC(N)=C(C#N)C1c1ccc(OC)cc1 (centres undefined)	54*	9	22	2	41*	-1	24	·	61*
Cc1cc(N2CCN(c3nc4ccccc4s3)CC2)n2ncnc2n1	25	16	18	0	18	-6	·	·	·
CC(C)CC(=O)NC(=S)N(Cc1ccccc1)Cc1ccccc1	32	29	27	-2	31	29	·	·	·
O=C(CSc1ccc(Cl)cc1)N/N=C/c1ccc([N+](=O)[O-])o1	55*	-9	33	2	62*	8	37*	·	57*
Cc1ccc(C(=O)N/C(=C\c2ccc(C(C)C)cc2)C(=O)NCCCN2CCOCC2)cc1	-2	23	15	-6	-4	7	·	·	·
CC1C/C(=C/c2ccccn2)C(=O)/C(=C/c2ccccn2)C1 (centres undefined)	65*	1	67*	0	67*	28	66*	71*	82*
CC(=O)Oc1ccc(-c2cccc(C(=O)OCC(=O)N(C)c3ccccc3)c2)cc1	50*	38	21	2	46*	42	34*	·	37
CCOC(=O)c1ccc(NC(=O)CCC2COc3ccccc3O2)cc1 (centres undefined)	53*	-4	36	2	41*	14	36*	·	48*
S=C1NC2=C(CCC/C2=C\c2ccccc2)C(c2ccccc2)N1 (centres undefined)	14	23	16	0	25	-12	·	·	·
Cc1ccc(OCC(=O)N/N=C/c2ccc([N+](=O)[O-])o2)cc1	51*	39	47*	-2	44*	15	47*	50*	-11
O=C(Nc1ncc(Cc2cccc(Cl)c2)s1)c1cccs1	67*	4	67*	3	43*	20	38*	-19	55*
COc1ccc([C@H]2CC(=O)C=C(c3ccc4[nH]ccc4c3)C2)cc1OC	34	·	20	-2	20	12	·	·	·
Cc1nnc(C)n1/N=C/c1cc(Br)cc(Br)c1O	63*	20	63*	-5	56*	15	32*	0	85*
O=C(Nc1nc2ccccc2s1)C1CC(=O)N(c2ccc(Br)cc2)C1 (centres undefined)	73*	35	46*	1	49*	15	37*	36*	74*
O=C(c1cccs1)N(C(=O)c1cccs1)c1ccc(Br)cn1	75*	33	63*	3	42*	37	31*	50*	62*
Nc1ccc(N=Nc2ccccc2)c2ccccc12	80*	6	65*	-2	49*	34	39*	75*	13
Cc1csc(NC(=O)C2CCCN(S(=O)(=O)c3ccc(Br)s3)C2)n1 (centres undefined)	55*	15	2	10	46*	6	38*	·	51*
O=C(/C=C/Sc1ccc(C(F)(F)F)cn1)c1ccccc1	61*	·	22	0	41*	15	51*	·	47*
O=c1[nH]c(S)nc2sc3c(c12)CCCC3	-13	-6	-15	1	-7	7	·	·	·
Cc1[nH][nH]c(=O)c1C(c1ccc(-c2ccc(F)cc2)o1)c1c(C)[nH][nH]c1=O	85*	-14	-43	1	51*	-7	13	·	60*
O=[N+]([O-])c1ccc(/C=N/Nc2nc(N3CCCCC3)nc(N3CCCCC3)n2)o1	50*	-7	48*	3	55*	19	46*	21	44*
O=C1CC(c2cccc(Cl)c2)c2cc3c(cc2N1)CCC3 (centres undefined)	60*	18	13	-1	41*	7	23	·	57*
CCSc1oc(-c2ccco2)nc1S(=O)(=O)c1ccc(F)cc1	29	22	18	0	36	6	·	·	·
O=C(O/N=C1\C(=O)N(c2ccccc2)c2ccccc21)C1CC1	69*	-34	40	3	47*	0	44*	·	64*
Cc1ccc(Nc2nc(N)[nH]c(=O)c2N=O)cc1	7	6	-12	-1	4	8	·	·	·
SMILES	tim23-1 inh	NALP1 inh	TIM10 inh	V-ATPase pH	tim10-1 inh	NLRP3 yeast inh	tim10-1 confirm	TIM10 conf	tim23-1 confirm
Cc1noc(C)c1C(=O)NCC(=O)Nc1ccccc1Br	2	·	6	1	4	-1	·	·	·
O=C(Cc1ccc(Cl)c(Cl)c1)NNC(=S)NCC1CCCO1 (centres undefined)	-5	4	9	-2	0	22	·	·	·
O=C(CN1CCOCC1)NCCc1ccccc1	-4	·	-7	2	-20	15	·	·	·
CN(C)S(=O)(=O)c1ccc2c(c1)nc1n2CCC1	6	4	-9	0	-2	14	·	·	·
COc1ccc(Sc2nnc(Cc3ccccc3)c3ccccc23)cc1	23	-6	28	-2	31	9	·	·	·
CC(=O)/C=C/c1ccccc1Oc1c(F)c(F)nc(F)c1F	54*	-28	26	-1	45*	-84	41*	·	40*
Cc1ccc(S(=O)(=O)/N=C2\C=C(Nc3ccc(O)cc3)C(=O)c3ccccc32)cc1	51*	·	40	-3	64*	22	74*	·	70*
Cc1cc(NC(=O)CN2C(=O)NC(C)(c3ccc(Cl)cc3Cl)C2=O)no1 (centres undefined)	-6	·	2	2	5	0	·	·	·
Fc1ccc(Nc2nnc(C(F)(F)F)s2)cc1Cl	77*	-2	56*	-3	69*	4	84*	42*	85*
C=CCOc1nc2c(c(=O)n(C)c(=O)n2C)n1Cc1ccc(Cl)cc1	9	30	-23	-3	23	10	·	·	·
C/C=C\C=C/C(=O)Nc1cccc(C2=NOC3(C2)C[C@H](C(N)=O)N(C(=O)Cc2ccc([N+](=O)[O-])cc2)C3)c1 (some centres undefined)	7	·	-1	-4	-4	-5	·	·	·
Cc1ccc(C)c(NC(=S)NCCSc2ccc(Cl)cc2)c1	17	27	19	1	26	23	·	·	·
O=C(N(c1ccccc1)c1ccccc1)N(c1ccccc1)c1ccccc1	52*	16	39	-2	46*	-2	22	·	41*
[S-]c1nnc(-c2ccc(Br)cc2)n1-c1ccccc1.[Zn+2]	14	-6	3	3	3	16	·	·	·
CCN(CC)/C(Sc1ccccc1)=C(\C(Cl)=C(Cl)Cl)[N+](=O)[O-]	51*	-2	46*	-2	44*	1	35*	19	51*
